This passage reports composite z-score and z-score results from PubChem BioAssay.

SMILES strings stand for the structures. The source made the active and inactive calls.

Experiment [1] in a line: small molecules captured by biotinylated probe aFSTL3 – biochemical, small-molecule microarray, fluorescence 635/667, stem cell growth factor project, primary screen (AID 1064).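 Note: measures binding of the biotinylated anti-FSTL3 antibody to printed compounds.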 The settings on record: higher = more signal.
Experiment [2] can be described thus: binders from COS7 lysate, DM2A8 probe, primary screen, torsin A project, cell lysate, small-molecule microarray, fluorescence 635/667 (AID 1065). The settings on record: higher = more signal, COS7 lysate expressing mutant human TOR1A.
Experiment [3] can be described thus: small molecules captured by biotinylated probe aFGF2 – biochemical, small-molecule microarray, fluorescence 635/667, stem cell growth factor project, primary screen (AID 1067).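 Note: measures binding of biotinylated aFGF2 protein to printed compounds on slides; z-score merges feature fluorescence and signal-to-noise across triplicate slides.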 To be noted: higher = more signal.
The nature of experiment [4]: small molecules captured by biotinylated probe aFGF10 – biochemical, small-molecule microarray, fluorescence 635/667, stem cell growth factor project, primary screen (AID 1071).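 Note: score merges 667 nm spot intensity and signal to noise from triplicate slides.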 The settings on record: higher = more signal.
Experiment [5] concerns the target Neurogenic locus notch homolog protein 2 (Homo sapiens) (UniProt Q04721). Put plainly: small molecules binding Notch2 protein – biochemical, small-molecule microarray, 635 nm fluorescence, stem cell growth factors, primary screen (AID 1073). The settings on record: higher = more signal.
For experiment [6], the target named is Pro-neuregulin-1, membrane-bound isoform (Homo sapiens) (UniProt Q02297). Put plainly: small molecules binding neuregulin-1 protein – biochemical, small-molecule microarray, fluorescence 635/667, psychiatric disease protein project, primary screen (AID 1075).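 Note: score combines 667 nm spot fluorescence with signal to noise.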 The settings on record: NRG1 binding, 635 nm fluorescence, higher = more signal.
Chain of Pro-neuregulin-1, membrane-bound isoform (Homo sapiens) (Q02297 whole entry, looked up, the tested form may be a part, canonical isoform): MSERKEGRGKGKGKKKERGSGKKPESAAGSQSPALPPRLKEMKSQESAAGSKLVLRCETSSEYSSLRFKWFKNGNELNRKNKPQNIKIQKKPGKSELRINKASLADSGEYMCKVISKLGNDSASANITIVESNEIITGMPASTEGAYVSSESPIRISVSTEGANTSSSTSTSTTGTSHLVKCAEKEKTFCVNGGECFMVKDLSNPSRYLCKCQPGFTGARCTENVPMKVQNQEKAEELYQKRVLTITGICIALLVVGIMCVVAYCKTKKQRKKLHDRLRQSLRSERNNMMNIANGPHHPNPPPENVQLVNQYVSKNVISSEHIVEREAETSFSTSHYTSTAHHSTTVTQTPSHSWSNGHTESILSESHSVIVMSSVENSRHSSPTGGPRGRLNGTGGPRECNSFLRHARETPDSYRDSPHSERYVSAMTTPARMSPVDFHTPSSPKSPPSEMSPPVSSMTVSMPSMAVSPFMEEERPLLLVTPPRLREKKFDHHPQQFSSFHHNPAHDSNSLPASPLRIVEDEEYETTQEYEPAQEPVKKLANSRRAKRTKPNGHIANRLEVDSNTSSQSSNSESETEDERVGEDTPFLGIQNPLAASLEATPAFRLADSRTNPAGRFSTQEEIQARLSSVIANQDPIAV
The test system of experiment [7] is Neuregulin-1 EGF-like domain. Put plainly: small molecules binding NRG1 EGF domain – biochemical, small-molecule microarray, 635 nm fluorescence, primary screen (AID 1081).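 Note: binding of the protein to compounds printed on small-molecule microarray slides.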 To be noted: higher = more signal.
A short description of experiment [8]: FRG1 expression reporter modulators in myotubes – cell-based, C2C12 myotubes, firefly/Renilla luciferase, luminescence, FRG1 inhibition for FSHD, primary screen (AID 1084). To be noted: FRG1 promoter luciferase, higher = more signal, called active from +8 up or from −8 down.
A short description of experiment [9]: small molecules captured by biotinylated probe aFST – biochemical, small-molecule microarray, fluorescence 635/667, stem cell growth factor project, primary screen (AID 1086).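 Note: score merges 667 nm fluorescence with signal-to-noise of each printed compound spot.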 To be noted: higher = more signal.
Experiment [10] can be described thus: binders of probe aHhip on microarray, primary screen, stem cell growth factor project, biochemical, small-molecule microarray, fluorescence 635/667 (AID 1087).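 Note: score merges spot fluorescence at 667nm with spot signal to noise ratio.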 The settings on record: higher = more signal.

Chain of Neurogenic locus notch homolog protein 2 (Homo sapiens) (Q04721 whole entry, looked up, canonical isoform): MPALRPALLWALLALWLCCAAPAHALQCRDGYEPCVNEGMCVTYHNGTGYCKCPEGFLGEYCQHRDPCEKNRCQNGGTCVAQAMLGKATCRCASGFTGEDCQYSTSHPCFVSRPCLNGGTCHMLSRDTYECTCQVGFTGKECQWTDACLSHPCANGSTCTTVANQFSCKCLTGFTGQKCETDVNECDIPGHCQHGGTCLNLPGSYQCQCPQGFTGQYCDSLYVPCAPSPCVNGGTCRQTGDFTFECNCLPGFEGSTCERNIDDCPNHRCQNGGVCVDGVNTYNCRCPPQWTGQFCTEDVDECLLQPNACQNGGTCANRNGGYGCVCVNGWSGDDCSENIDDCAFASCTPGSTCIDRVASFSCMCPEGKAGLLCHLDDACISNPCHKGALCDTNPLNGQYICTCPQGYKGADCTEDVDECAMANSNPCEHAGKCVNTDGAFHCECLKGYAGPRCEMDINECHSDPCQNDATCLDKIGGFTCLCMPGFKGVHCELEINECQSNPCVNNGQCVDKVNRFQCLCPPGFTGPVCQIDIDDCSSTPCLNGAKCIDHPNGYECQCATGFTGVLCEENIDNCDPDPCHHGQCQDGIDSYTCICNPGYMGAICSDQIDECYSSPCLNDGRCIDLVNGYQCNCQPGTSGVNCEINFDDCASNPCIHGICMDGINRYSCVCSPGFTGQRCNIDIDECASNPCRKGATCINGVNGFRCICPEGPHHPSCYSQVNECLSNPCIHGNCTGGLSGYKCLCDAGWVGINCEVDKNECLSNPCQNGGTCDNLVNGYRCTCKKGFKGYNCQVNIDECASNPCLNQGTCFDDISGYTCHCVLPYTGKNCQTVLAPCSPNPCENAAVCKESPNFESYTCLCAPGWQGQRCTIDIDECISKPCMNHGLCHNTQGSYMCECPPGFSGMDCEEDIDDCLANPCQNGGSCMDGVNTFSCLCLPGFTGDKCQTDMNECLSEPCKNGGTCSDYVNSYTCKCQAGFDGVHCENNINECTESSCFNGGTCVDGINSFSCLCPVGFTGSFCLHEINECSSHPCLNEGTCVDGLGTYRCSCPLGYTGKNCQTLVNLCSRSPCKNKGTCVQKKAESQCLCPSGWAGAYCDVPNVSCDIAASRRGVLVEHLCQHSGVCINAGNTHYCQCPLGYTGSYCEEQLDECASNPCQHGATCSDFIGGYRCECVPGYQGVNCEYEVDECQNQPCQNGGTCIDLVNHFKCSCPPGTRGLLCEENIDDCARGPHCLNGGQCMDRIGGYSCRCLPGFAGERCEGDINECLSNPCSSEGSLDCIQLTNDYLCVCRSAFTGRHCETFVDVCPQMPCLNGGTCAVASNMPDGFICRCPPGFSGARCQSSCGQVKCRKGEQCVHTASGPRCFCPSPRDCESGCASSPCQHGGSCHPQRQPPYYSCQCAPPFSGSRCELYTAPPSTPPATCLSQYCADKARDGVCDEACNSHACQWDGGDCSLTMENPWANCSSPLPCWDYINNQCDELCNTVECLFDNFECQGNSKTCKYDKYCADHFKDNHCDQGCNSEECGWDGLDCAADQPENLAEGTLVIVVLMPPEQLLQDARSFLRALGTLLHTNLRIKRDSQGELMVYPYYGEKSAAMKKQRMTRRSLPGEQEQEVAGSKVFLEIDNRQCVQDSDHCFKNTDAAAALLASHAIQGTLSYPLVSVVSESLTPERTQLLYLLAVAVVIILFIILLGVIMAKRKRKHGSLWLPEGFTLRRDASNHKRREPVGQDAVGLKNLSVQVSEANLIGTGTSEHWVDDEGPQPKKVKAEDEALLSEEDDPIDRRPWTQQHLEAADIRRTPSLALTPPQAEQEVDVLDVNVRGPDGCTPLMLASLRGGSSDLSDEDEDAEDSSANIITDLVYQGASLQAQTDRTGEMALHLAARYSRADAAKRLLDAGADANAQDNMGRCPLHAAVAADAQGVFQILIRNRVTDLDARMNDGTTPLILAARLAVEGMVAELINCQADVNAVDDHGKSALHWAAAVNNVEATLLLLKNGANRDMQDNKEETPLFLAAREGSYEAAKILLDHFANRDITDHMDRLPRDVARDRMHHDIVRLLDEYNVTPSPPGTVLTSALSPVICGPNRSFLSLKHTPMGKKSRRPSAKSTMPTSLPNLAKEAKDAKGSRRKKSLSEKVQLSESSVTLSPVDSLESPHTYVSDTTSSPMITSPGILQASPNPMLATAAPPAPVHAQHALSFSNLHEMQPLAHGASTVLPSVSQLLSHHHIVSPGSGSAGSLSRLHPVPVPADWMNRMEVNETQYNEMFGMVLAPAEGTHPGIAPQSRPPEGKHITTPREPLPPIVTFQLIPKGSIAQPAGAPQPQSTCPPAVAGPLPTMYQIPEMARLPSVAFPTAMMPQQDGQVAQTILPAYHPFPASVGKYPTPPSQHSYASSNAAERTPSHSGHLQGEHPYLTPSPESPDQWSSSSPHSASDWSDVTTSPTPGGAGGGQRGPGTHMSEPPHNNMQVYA

In the case of `CC(C)C(CO)N1C(=O)[C@@H]2[C@H]3C(=O)OCC=C[C@H]3OC23C=CCN(CCN2CCOCC2)C(=O)[C@@H]13` (stereo not given in full), the composite z-score in [1] is -0.565; in experiment [2], -1.13; in experiment [3] it was -0.166; in experiment [4], -0.351; in experiment [5], -0.868; in experiment [6] it was 0.0853. The figures for the composite z-score in experiment [7], in [9] and in experiment [10] were -0.428, -0.525 and -0.538, respectively. For the same compound, the z-score in [8] was -0.0357 (inactive).
For `O=C1N(CCS(=O)(=O)c2ccccc2)c2ccccc2[C@H]2OC(c3ccc(OCCCO)cc3)=N[C@@]12CCS(=O)(=O)c1ccccc1`, the composite z-score in [1] amounted to 2.15; in experiment [2], 0.625; in experiment [3] it was 0.415; in [4], 0.202; in [5], 1.5; in experiment [6] it was 1.38. Also, the figures for the composite z-score in experiment [7], in experiment [9] and in [10] were 1.36, 1.43 and 0.772, respectively. Besides, in experiment [8], the z-score was -0.938 (inactive).
Take `CCN(CC)c1ccc(N2CC=CC34O[C@@H]5/C=C\CCCOC(=O)C5[C@H]3C(=O)N(CCCCCO)[C@@H]4C2=O)cc1` (stereo not given in full): the composite z-score in experiment [1] is 0.0158; in experiment [2], -1.53; in experiment [3], -0.205; in experiment [4], -1.03; in experiment [5], -1.2; in experiment [6], 1.04. The composite z-score in [7] is 0.516; in experiment [9], -0.663; in experiment [10] it was -0.0994. Also, the z-score in [8] was 0.609 (inactive).
Regarding `COCCCNC(=O)[C@@]1(Cc2ccccc2)COC(c2ccc(OCCCO)cc2)=N1`, the composite z-score in [1] is 0.0674; in [2] it was -0.321; in experiment [3], -0.0745; in experiment [4] it was 0.821; in experiment [5], 0.694; in experiment [6], 1.77. Further, the results for the composite z-score in [7], in experiment [9] and in experiment [10] were 0.99, 0.696 and -0.135, respectively. Moreover, the z-score in [8] was -1.02 (inactive).
For `C[N+](C)(C)CCCCCCNC(=O)[C@@H]1C[C@@H]2C(=O)NCC(=O)N2[C@@H]1c1cccc(OCCO)c1`, the composite z-score in experiment [1] is -0.419; in experiment [2] it was 0.488; in experiment [3], -0.125; in experiment [4], -0.114; in experiment [5], 0.033; in experiment [6], 0.021. Besides, the results for the composite z-score in [7], in experiment [9] and in experiment [10] were 1.22, -0.0422 and -0.34, respectively. Besides, in experiment [8], the z-score is 4.06 (inactive).
Turning to `CC(C)CNC(=O)[C@@]1(c2ccc([N+](=O)[O-])cc2)CC(=O)N(C(C)C)[C@@H]1c1ccc(CO)cc1`, the composite z-score is 0.722 in experiment [1]; -0.187 in experiment [2]; -0.137 in experiment [3]; -0.138 in experiment [4]; -0.205 in [5]; 1.95 in experiment [6]. In addition, the composite z-score is 0.55 in [7], -0.761 in experiment [9] and -0.0252 in experiment [10]. Further, the z-score in experiment [8] was -0.696 (inactive).
`COC(=O)[C@@]1(Cc2ccc(OC)cc2)[C@H]2c3cc(C(=O)N4CCCC4)n(CCc4ccc(O)c(OC)c4)c3C[C@H]2CN1C(=O)c1ccccc1`: the composite z-score in experiment [1] is 0.411; in experiment [2] it was -0.336; in [3], 0.0331; in experiment [4], 0.252; in [5], 1.56; in experiment [6] it was 1.2. The composite z-score amounted to 0.803 in experiment [7], 0.603 in experiment [9] and 0.167 in experiment [10]. In addition, in experiment [8], the z-score was -0.454 (inactive).
Regarding `C=C(COC)C(=O)CC[C@H](OC(=O)c1ccccc1-c1ccccc1C(=O)O)c1ccc(OCCO)cc1`, the composite z-score in [1] is -0.249; in experiment [2] it was 1.42; in experiment [3] it was -0.0729; in experiment [4], 0.512; in experiment [5], -0.0342; in experiment [6], 1.09. Moreover, the composite z-score in experiment [7] is 1.11; in [9], 0.347; in [10], -0.236. Further, the z-score in [8] is 0.552 (inactive).
Turning to `C=CCC(OC(C)=O)[C@@H]1[C@@H](N(Cc2cc3ccccc3o2)C(=O)Cc2ccc(OC)cc2)c2cc(OCCCO)ccc2N1C(=O)c1ccc(-c2ccccc2)cc1` (stereo not given in full), the composite z-score in [1] was 0.378; in experiment [2], 0.459; in experiment [3], -0.0601; in [4], -0.204; in [5] it was -0.4; in experiment [6] it was -0.294. Besides, the composite z-score in experiment [7] is -0.529; in experiment [9], 0.182; in experiment [10] it was 0.251. Moreover, the z-score in [8] is -0.199 (inactive).
On to `CC(C)C[C@H]1NC(=O)[C@H](C)NC(=O)[C@@]23C(=O)N[C@@H](Cc4ccccc4)C2[C@H](C)[C@@]2(C)O[C@H]2C3/C=C/C/C=C\CNC1=O` (stereo not given in full), for which the composite z-score in [1] is -0.021; in experiment [2], 0.366; in [3], -0.104; in [4], -0.0496; in experiment [5], -0.465; in [6], 0.0659. Moreover, the composite z-score is 0.511 in [7], -0.521 in experiment [9] and -0.54 in experiment [10]. The z-score in experiment [8] is 0.171 (inactive).
Take `CCC[C@@H]1C[C@@]1(CCC)[C@@H](NC(=O)c1ccco1)c1ccc(Cl)cc1`: the composite z-score in [1] was -0.0089; in experiment [2], -0.441; in experiment [3], -0.163; in experiment [4], 0.0059; in experiment [5], -0.259; in [6] it was -0.656. Besides, the composite z-score in experiment [7] was -1.26; in experiment [9], 0.161; in experiment [10], -0.313. In [8], the z-score was -0.632 (inactive).
For `CC(C)c1ccc(NN2C(C(O)c3ccccn3)C=CC3C(=O)N(c4ccccc4)C(=O)C32)cc1` (stereo not given), the composite z-score is -0.311 in experiment [1]; 0.205 in [2]; 0.235 in experiment [3]; 1.17 in experiment [4]; 1.64 in experiment [5]; 1.64 in experiment [6]. Further, the composite z-score turned out to be 1.42 in experiment [7], 1.49 in [9] and 0.347 in experiment [10]. Besides, the z-score in experiment [8] is 3.43 (inactive).
With `Cc1cc(C)c(C(O)C2C=CC3C(=O)N(c4ccccc4)C(=O)C3N2Nc2ccccc2)c(C)c1` (stereo not given), the composite z-score in experiment [1] was 0.175; in [2], 0.668; in [3], 0.216; in experiment [4], 1.08; in experiment [5], 1.56; in [6] it was 1.99. The composite z-score is 1.22 in [7], 1.25 in experiment [9] and -0.189 in experiment [10]. In addition, the z-score in experiment [8] was 0.423 (inactive).
Consider `C=CCN1C(=O)[C@@]2(O[C@@H](CCO)[C@H]([Si](C)(C)c3ccc(OC)cc3)[C@H]2C)c2cc(NC(=O)[C@H](C)O)ccc21`, for which the composite z-score is -0.0083 in experiment [1]; 0.558 in experiment [2]; -0.0243 in [3]; 1.03 in experiment [4]; 0.503 in experiment [5]; 0.915 in [6]. Besides, the composite z-score is 1.1 in experiment [7], 0.005 in [9] and -0.169 in experiment [10]. In addition, the z-score in experiment [8] was -0.737 (inactive).
For `O=C(O)[C@]1(CCS(=O)(=O)c2ccccc2)N=C(c2ccc(OCCCO)cc2)O[C@@H]1c1ccccc1`, the composite z-score in [1] was 1.19; in [2] it was -0.106; in experiment [3] it was 0.115; in experiment [4] it was -0.0267; in [5], 0.506; in experiment [6] it was 1.13. The composite z-score in experiment [7] came out at 1.05; in experiment [9] it was 0.914; in experiment [10], 0.744. In [8], the z-score was 0.694 (inactive).
With `COC(=O)C(CC#Cc1ccc2c(c1)[C@]1(C(=O)N2)[C@H](C(=O)N2CCc3cc(OC)c(OC)cc3C2)[C@H]2C(=O)O[C@H](c3ccccc3)[C@H](c3ccccc3)N2[C@@H]1c1ccc(OCCO)cc1)C(=O)OC`, the composite z-score in experiment [1] is -0.295; in [2] it was 1.53; in experiment [3] it was -0.145; in [4], 0.945; in [5] it was 1.54; in experiment [6] it was 1.75. Further, the composite z-score in experiment [7] worked out at 1.31; in experiment [9], 0.672; in [10] it was 0.0373. The z-score in experiment [8] was 0.732 (inactive).
